Test results reported in PubChem BioAssay AID588463 (National Center for Advancing Translational Sciences (NCATS), 2011).
Hit rate of the full screen: of about 1,200 compounds, about 15 (1%) were called active. Another 7% or so got no clear call; they are omitted. Many of the other results were omitted from the sample, so actives are more common in it than they were. A number with no mark means an inactive call. Calls come from the whole dose curve; as a rule, active = well fitted activation curve with a large enough effect; inconclusive = small, poorly fitted or top-dose-only effect; inactive = flat fitted curve, though single readings scatter.

The molecules below were run against Beta-2 adrenergic receptor (Homo sapiens) (UniProt P07550) (assay: qHTS assay of beta-arrestin-biased ligands of beta2-adrenergic receptor: Hit Validation). Details: cell-based beta-arrestin recruitment to beta2AR; Potency: activation; series mostly up to 46.1 µM; activation: at the top concentration.
From the text: The concept of biased agonism is an emerging concept of molecular pharmacology which proposes that seven transmembrane receptors (7TMRs) or G protein-coupled receptors (GPCRs), exist in multiple signaling conformations and complexes and that ligands (either agonists or antagonists) can induce signaling biased responses for distinct signal transduction cascades.
Furthermore, accumulating evidence over the last decade has drawn attention to a novel function of beta-arrestins as signal transducers that scaffold various signaling molecules upon activation of 7TMRs. […] This beta-arrestin-biased signaling presumably leads to distinct physiological outcomes from those by G protein activation.
Additionally, the active receptor conformations which […] on this beta-arrestin signaling are likely different from those activating G protein signaling
The goal of this screening project will be to discover and optimize novel beta-arrestin-biased ligands for beta2-AR signaling. A luminescent cell-based assay for beta2-AR-mediated agonism, known as the Tango assay, has been validated in which ligand binding of a recombinant beta2-AR and subsequent recruitment of a recombinant beta-arrestin lead to the release of the transcriptional activator tTA, which upregulates transcription of a tTA-responsive luciferase gene.
NIH Molecular Libraries Probe Production Network [MLPCN]
NIH Chemical Genomics Center [NCGC]
PI: Bryan Roth (UNC) and Bob Lefkowitz (Duke)
NCGC Assay Protocol Summary:
Tango cells were dispensed into white, solid, tissue-culture-treated 1536-well plates at 1500 cells/well in DMEM, containing 1% fetal bovine serum (FBS). Then, 23 nL of compounds or DMSO were delivered to each well using a pin tool. Plates were incubated at 37 degrees C, 5% CO2 for 18 hr. Then 2.5 uL luminescent substrate mix (in-house prepared: 150 mM Tris-Cl, pH 7.6, 3 mM MgCl2, 1% Triton X-100, 5 mM DTT, 0.5 mM CoA, 0.15 mM ATP, 0.44 mM D-luciferin, final concentrations) was added to each well. Plates were then incubated for 15 minutes at room temperature, and subsequently measured on a ViewLux plate reader for luminescent signal using a clear filter with a 10 second exposure and 2x binning. The %Activity was determined from the corrected luminescence values.
Concentration-response curves were fitted to the signals arising from the resulting luminescence. The concentration-effect curves were then classified based on curve quality (r2), response magnitude and degree of measured activity, and compounds were subsequently categorized based on their curve class.
Keywords: biased agonism, beta2-AR, beta-arrestin, GPCR, 7TMR, Tango, luminescence, MLSMR, MLPCN, NIH Roadmap, qHTS, NCGC
Potency is the fitted concentration of half-maximal effect.
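Throughout, for activation: plate controls were DMSO for no effect and maximal isoproterenol or metaproterenol response for full effect.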

Beta-2 adrenergic receptor (Homo sapiens), sequence (P07550 whole entry, looked up): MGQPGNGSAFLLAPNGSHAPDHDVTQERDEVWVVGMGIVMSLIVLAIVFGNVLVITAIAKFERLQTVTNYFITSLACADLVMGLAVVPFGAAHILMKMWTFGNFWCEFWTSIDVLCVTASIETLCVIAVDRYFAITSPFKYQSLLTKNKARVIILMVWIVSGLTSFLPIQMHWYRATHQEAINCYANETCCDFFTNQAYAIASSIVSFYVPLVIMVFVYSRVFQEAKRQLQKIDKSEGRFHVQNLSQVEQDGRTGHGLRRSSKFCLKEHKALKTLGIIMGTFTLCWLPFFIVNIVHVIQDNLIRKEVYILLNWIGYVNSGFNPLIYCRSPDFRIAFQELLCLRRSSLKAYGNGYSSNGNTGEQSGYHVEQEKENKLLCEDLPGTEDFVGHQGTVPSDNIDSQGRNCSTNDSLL

| SMILES | activation | Potency |
| --- | --- | --- |
| CCCn1c(-c2ccc(F)cc2)n[nH]c1=S | -4.3% |  |
| Cc1ccc(C)c(NC(=S)NNc2ccc(F)cc2F)c1 | -5.48% |  |
| O=[N+]([O-])c1ccc(OCC(O)CN(C2CCCCC2)C2CCCCC2)cc1 (stereo unspecified) | -0.892% |  |
| CCOc1ccc2nc(NC(=S)N(C)C)sc2c1 | -1.49% |  |
| CCOC(=O)c1sc(NC(=O)CSc2nnc(C(C)C)n2C)nc1C | -3.85% |  |
| CCc1ccc(CNc2ccc(O)cc2)cc1 | -3.25% |  |
| Cc1oc(-c2ccccc2Cl)nc1CN1CCCCC1c1cccnc1 (stereo unspecified) | -3.35% |  |
| CCOc1ccccc1N=Nc1c(C)[nH]n(C(N)=S)c1=O | -1.78% |  |
| NC(=S)n1[nH]c(-c2ccc([N+](=O)[O-])cc2)c(N=Nc2cccc([N+](=O)[O-])c2)c1=O | -5.18% |  |
| CCOC(=O)/C(C#N)=C/Nc1ccsc1C(=O)OC | -3.19% |  |
| COc1ccc(OCCCC(=O)Nc2nc(-c3ccccn3)cs2)cc1 | 9.17% |  |
| O=C(CSc1cccc[n+]1[O-])c1cc2ccccc2o1 | -1.76% |  |
| CCc1n[nH]c(=S)n1/N=C/c1ccc(N(CC)CC)cc1 | -2.67% |  |
| Cc1ccc(/C=C/C(=O)c2ccccc(=O)c2O)c(C)c1 | 0.972% |  |
| C/C=C/C=N/NC(=O)CN(c1ccc(Br)cc1)S(=O)(=O)c1ccccc1 | -3.32% |  |
| COc1ccc(N(C(=O)CCl)C(C)(C(=O)Nc2c(C)cccc2C)c2ccccn2)cc1 (stereo unspecified) | 0.0836% |  |
| COc1cc(-c2nc(-c3ccccc3)c(-c3cc([N+](=O)[O-])ccc3C)[nH]2)cc(OC)c1OC | -0.686% |  |
| CC(C)NS(=O)(=O)c1ccc(NC(=O)C(C)Oc2ccc(C(=O)c3ccccc3)cc2)cc1 (stereo unspecified) | 0.57% |  |
| O=C(Nc1cnccn1)c1ccc(Cl)cc1 | -1.39% |  |
| O=c1ccc(S(=O)(=O)N2CCCC2)c[nH]1 | -1.52% |  |
| O=S1(=O)Nc2c(ccc3cccnc23)-c2ccccc21 | -3.15% |  |

| SMILES | activation | Potency |
| --- | --- | --- |
| COc1ccc(/C=C(\C#N)C(=O)OCC(=O)NCc2ccccc2)cc1 | -4.17% |  |
| O=C(Oc1c(CN2CCOCC2)cc(Cl)c2cccnc12)c1ccccc1Br | 7.38% |  |
| Cc1ccc(C2(C)NC(=O)N(CC(=O)c3ccc4c(c3)OCCO4)C2=O)cc1 (stereo unspecified) | 4.6% |  |
| O=C1NC(c2ccc(-c3ccccc3[N+](=O)[O-])o2)C(C(=O)c2ccc(F)cc2)C(O)(C(F)(F)F)N1 (stereo unspecified) | -4.07% |  |
| CCCNC(=O)CN(c1ccccc1)S(=O)(=O)c1ccc(OC)c(OC)c1 | -3.31% |  |
| CCC(NC(C)C)C(O)c1ccc(O)c(O)c1 (stereo unspecified) |  | 2.06 µM (active) |
| CCOc1ccc(/C=N/NC(=S)NC2CC3CCC2C3)cc1 (stereo unspecified) | -0.951% |  |
| CS(=O)(=O)Nc1ccc(-c2cn3cccnc3n2)cc1 | -3.46% |  |
| Cc1cc(-c2n[nH]c(=S)n2/N=C/C(Cl)=C/c2ccccc2)n[nH]1 | -3.11% |  |
| CCn1nnnc1SCC(=O)Nc1nc2ccc(OC)cc2s1 | -0.634% |  |
| O=C(/C=C/c1ccc(Cl)cc1)NC(=S)Nc1ccccc1C(=O)O | 0.6% |  |
| COc1ccccc1CN1C[C@@H]2C[C@@H](c3ccc4nsnc4c3)N3CCC[C@@]23C1=O | -1.58% |  |
| COc1ccc2ccccc2c1/C=N/NC(=S)NCCN1CCOCC1 | -2.79% |  |
| Cc1ccc(C2=NOC(C)(c3nnc(-c4ccc(F)cc4)o3)C2)cc1 (stereo unspecified) | -4.53% |  |
| Cc1ccc(-n2c(SCC(=O)NCc3ccco3)nc3c(sc4ccccc43)c2=O)cc1 |  | 13 µM (active) |
| COc1ccc(Cl)cc1C(Nc1cccnc1)c1ccc2cccnc2c1O (stereo unspecified) |  | 16.4 µM (active) |
| N#CC[C@H](Cc1ccccc1)N1CC[C@@H](O)CCC1=O | -0.52% |  |
| CN1CCN(C(=S)NC(=O)c2ccc(Br)cc2)CC1 | -0.998% |  |
| CCOc1cccc(N)c1 | -1.3% |  |
| CCCCC(=O)/C=C/n1c(=S)oc2ccccc21 | -2.45% |  |
| Cc1ccccc1NC(=O)c1c([N+](=O)[O-])c(C(C)(C)C)nn1C | -1.26% |  |

| SMILES | activation | Potency |
| --- | --- | --- |
| CCCCC(=O)NC(c1cccc([N+](=O)[O-])c1)c1c(OC(C)=O)ccc2ccccc12 (stereo unspecified) | -2.28% |  |
| Cc1ccccc1NS(=O)(=O)c1ccc2oc(=O)ccc2c1 | -3.24% |  |
| C/C(=N\NC(=S)NC(C)C)c1ccccc1 | -3.07% |  |
| CCCC(=O)NC(c1ccccc1OC)c1ccc2cccnc2c1O (stereo unspecified) | -3.63% |  |
| CCNC(=S)N/N=C/c1sccc1C | -3.21% |  |
| Cc1ccc(SCc2cc(=O)[nH]c(/N=C(\N)Nc3ccc(C)c(C)c3)n2)cc1 | -2.5% |  |
| O=[N+]([O-])c1ccc(/C=C2\CCC(C3=CCCC3)=C2N2CCOCC2)cc1 | -1.92% |  |
| CN1CCN(c2ccc(C(F)(F)F)cc2NC(=O)c2ccco2)CC1 | -3.16% |  |
| COc1cc(CN2CCCCC2C(=O)Nc2ccc(Oc3ccccc3)nc2)ccc1O (stereo unspecified) | 6.3% |  |
| FC(F)(F)c1cnc(N2CCSCC2)c(Cl)c1 | -6.12% |  |
| CCN(CC)CCCNC(=O)CCC(=O)NNc1nc2ccccc2c2nc(C)nn12 | -1.51% |  |
| Cc1cc(=O)n2cccc(O)c2n1 | -5.71% |  |
| COCCNC(=S)NN=C1CCC(c2ccccc2)CC1 (stereo unspecified) | -3.79% |  |
| Cc1ccc(S(=O)(=O)N(CC(=O)N/N=C/c2ccco2)c2cc(Cl)cc(Cl)c2)cc1 | 0.42% |  |
| CCC1CCCCN1CC(=O)Nc1cc(C)nn1-c1nc(C)cc(C)n1 (stereo unspecified) | -2.24% |  |
| COc1ccccc1-n1c2nc3ccccc3nc2c2c(=O)n(-c3cc(C)cc(C)c3)cnc21 | -3.64% |  |
| COc1ccc(NC(=S)Nc2ccccn2)c(OC)c1 | -1.86% |  |
| CNC(=S)N/N=C(\C)c1ccccc1 | -1.21% |  |
| CCN(CC)C(=O)[C@H]1C[C@H](CC(=O)NCc2cccc(C(F)(F)F)c2)C(=O)N2CCc3c([nH]c4cc(-c5ccco5)ccc34)[C@]12C | 0.311% |  |
